ERK EGF block: EGF-driven ERK pathway inhibition | HEK293-V1b, EGF-stimulated phospho-ERK AlphaScreen | Potency, µM (doses to about 11.5 µM), actives largely listed as inhibitors | actives 0.41% (n = 130,000); active means well fitted inhibition curve with a large enough effect; further: nearly all actives have a fitted effect of over 55% in size
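Phospho-ERK1/2 measured by AlphaScreen (SureFire) after 5 min 25 nM EGF stimulation of V1b-expressing HEK293 cells preincubated 30 min at 37C with titrated compounds; data scaled to DMSO and EGF controls, Hill-fitted AC50.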
A number is an active result; – = inactive. Only a selection was taken, and hits are over-represented in it overall.

SMILES	ERK EGF block
C=CCOC(=O)N[C@@H](CCc1ccccc1)C(C(C)=O)C(C)=O	–
O=C(O)C(c1ccccc1)N1C(=O)/C(=C/c2cccs2)SC1=S (stereo not given)	–
Nc1nc(-c2ccccc2)c(N=Nc2cccc3ccccc23)s1	20µM
COc1cc(C(=O)O)ccc1O	–
S=C1NCCc2ccccc2C1c1ccccc1Cl (stereo not given)	–
CCOC(=O)/C(C#N)=C(C)/C=C1\Sc2ccccc2N1CC	–
CC(C)(C)OC(=O)NCCCC1=CC2=CC(=O)C(C)(OC(=O)c3cnc4ccccc4n3)C(=O)C2=CO1 (stereo not given)	–
C=CCOC(=O)N[C@H](/C(C(=O)OC)=C(\C)NCc1ccccc1)c1cccc(F)c1	–
CN1CCC/C1=C/C=C1\SC(=S)NC1=O	–
Cc1c(NC2=CC(=O)CC(C)(C)C2)ccc([N+](=O)[O-])c1C	–
Cc1nc(NCc2ccccc2)c2nc(-c3ccccc3)n(CCN(C)C)c2n1	–
Cc1ccc(Nc2ncnc3ccccc23)cc1	25.1µM
Cc1nc2cnc(N(C)C)nc2n(C)c1=O	–
Cn1c(=O)c(Nc2ccc(O)cc2)c2c3c(cccc31)C(=O)c1ccccc1-2	28.2µM
CCNc1ccc(C(=O)OCC(=O)NC(C)c2ccccc2)cc1[N+](=O)[O-] (stereo not given)	–
NCC1OC(OC2C(N)CC(N)[C@@H](O)[C@@H]2OC2O[C@H](CO)[C@@H](O[C@@H]3OC(CN)C(O)C(O)C3N)C2O)C(N)C(O)C1O (stereo not given in full)	–
COc1cc(/C=N/Nc2nc(-c3ccc(S(=O)(=O)N(C)C)cc3)cs2)ccc1O	8.91µM
CCOC(=O)c1ccc(Nc2ncnc3ccccc23)cc1	–
O=C(Oc1ccc(Nc2ncnc3ccccc23)cc1)c1cccnc1	28µM
CCc1ccc(Nc2c([N+](=O)[O-])c(=O)oc3ccccc23)cc1	17.8µM
COc1ccc(C(=O)C[n+]2cccc(C)c2C)cc1[N+](=O)[O-]	–
COc1cccc([C@@H]2Oc3ccc(OC)cc3C(=O)[C@H]2OC(=O)NS(=O)(=O)c2ccc(C)cc2)c1	–
Cc1ccc(N=Nc2ccc(O)c3ncccc23)cc1C	–
NC(N)=NC(N)=Nc1cccc2ccccc12	–
COc1ccc(NC(=O)c2ccccc2[N+](=O)[O-])cc1	–
SMILES	ERK EGF block
COc1cc(C)c(CC/C(C)=C/C=C/C(C)=O)c(C)c1C	–
CC(C)(C)c1ccc(C(=O)NC(=S)Nc2nc3c(s2)CCCC3)cc1	–
Cc1ccc(C(=O)NCCSCc2ccccc2)cc1[N+](=O)[O-]	–
O=P1(O)Oc2c(-c3ccccc3)cc3ccccc3c2-c2c(c(-c3ccccc3)cc3ccccc23)O1	–
CCCn1c(C)nc2c(NCCN3CCOCC3)nc(C)nc21	–
O=C(N/N=C/c1cccnc1)c1ccccc1OCc1cccc(Br)c1	–
COc1ccc(/C=C/C(=O)c2cc(Cl)ccc2O)c(OC)c1	–
COc1ccc2c(c1)O[C@H](c1ccc3c(c1)OCO3)[C@@H](OC(=O)Nc1ccc(OC(F)F)cc1)C2=O	–
COC[C@H]1OC=C[C@@H](OC)[C@@H]1OC	–
COC(=O)[C@@H]1C[C@H]1[C@@H](NC(=O)Oc1ccc(F)cc1)c1ccccc1	–
C[C@]12O[C@H]1[C@@H](O)C(Br)=C(CO)[C@H]2O	–
NNC(=S)Nc1ccc(Cl)cc1	–
CCCCCCCCCCCCCCCC(=O)N[C@@H](COP(=O)(O)O)C(=O)O	–
COc1cc(/C=N/Nc2cc(C)nc(NS(=O)(=O)c3ccc(C)cc3)n2)ccc1O	–
Cc1ccc(NC(=O)c2ccc(OCC3CCCO3)cc2)cc1 (stereo not given)	–
COc1ccccc1NC(=S)N(c1ccccc1)C(C)C	–
O=C(Nc1cccnc1)c1ccc(Cl)c(S(=O)(=O)N2CCc3ccccc32)c1	25.1µM
CCOc1cc(/C=N/N=C(N)N)ccc1OCc1ccc(Cl)cc1	31.6µM
COCCOc1ccc(C(F)(F)F)cc1NC(=O)c1ccccc1	–
CC1(C)C(=O)NC2=C1C(=O)C(=O)c1ccccc12	–
Cc1cccc(N2CCN(C(=S)c3ccccc3)CC2)c1	–
OCCN1CCN(c2nc(NCc3ccco3)c3ccccc3n2)CC1	–
Cc1ccc(S(=O)(=O)N2c3ccccc3-c3c(ssc3=S)C2(C)C)cc1	12.6µM
N#Cc1ccc(NC(=O)Nc2ccc(Oc3ccc(NC(=O)Nc4ccc(C#N)cc4)cc3)cc2)cc1	31.6µM
Oc1ccc2ccccc2c1N=Nc1ccc(F)cc1	12.6µM
SMILES	ERK EGF block
CN=C1N[C@H](c2ccccc2)N(c2ccccc2)S1	–
O=C(O)c1ccccc1C(=O)Nc1ccc(Br)c(C(F)(F)F)c1	–
C=C[C@@H](C1=CC(=O)C(OC)=C(OC)C1=O)c1ccccc1	–
COc1ccc(Nc2ccnc(Nc3ccc(OC)cc3)n2)cc1	35.5µM
N#Cc1ccc(NC(=O)Nc2cccc(C#N)c2)cc1	–
COc1cc(OC)c(-c2c3cc(O)c(=O)cc-3oc3cc(O)c(O)cc23)cc1OC	15.8µM
NCCC[C@@H](CC(=O)N[C@@H]1CCNC[C@H]1C(=O)N[C@H](CC(=O)N[C@@H](CCC(=O)O)CC(=O)O)Cc1ccccc1)NC(=O)C[C@H](Cc1ccccc1)NC(=O)[C@@H]1CNCC[C@H]1N	–

Assay outcomes: PubChem BioAssay, National Center for Advancing Translational Sciences (NCATS)
